Records with an inconclusive call do not appear. Activity calls are given as the source filed them. Unless noted, calls come from the whole dose curve.
Tests used:
[1] = Nuclear factor erythroid 2-related factor 2/antioxidant responsive element (Nrf2/ARE) small molecule agonists: qHTS cell viability counter screen in human keratinocytes (AID 1919968; active = well fitted curve in the direction sought with a large enough effect in the repeat runs; an effect the other way counts as inactive or inconclusive; note: nearly all actives have a fitted effect of over 55% in size)
In short: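 Stably transfected HaCaT (KeratinoSens), 1,500/well. Test agents in DMSO were applied for 23 h, 37 C/5% CO2. CellTiter-Fluor was incubated 1 h before the fluorescence read.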

[2] = Nuclear factor erythroid 2-related factor 2/antioxidant responsive element (Nrf2/ARE) small molecule agonists: luciferase reporter gene qHTS assay in human keratinocytes (AID 1919969); note: nearly all actives have a fitted effect of over 35% in size
[3] = target: Gonadotropin-releasing hormone receptor (Homo sapiens) (UniProt P30968); assay: Human gonadotropin-releasing hormone receptor (GnRHR) small molecule agonists, calcium flux assay in GnRHR-HEK293 cells (AID 1920063); note: nearly all actives have a fitted effect of over 35% in size
Gonadotropin-releasing hormone receptor (Homo sapiens), sequence (P30968 whole entry, looked up): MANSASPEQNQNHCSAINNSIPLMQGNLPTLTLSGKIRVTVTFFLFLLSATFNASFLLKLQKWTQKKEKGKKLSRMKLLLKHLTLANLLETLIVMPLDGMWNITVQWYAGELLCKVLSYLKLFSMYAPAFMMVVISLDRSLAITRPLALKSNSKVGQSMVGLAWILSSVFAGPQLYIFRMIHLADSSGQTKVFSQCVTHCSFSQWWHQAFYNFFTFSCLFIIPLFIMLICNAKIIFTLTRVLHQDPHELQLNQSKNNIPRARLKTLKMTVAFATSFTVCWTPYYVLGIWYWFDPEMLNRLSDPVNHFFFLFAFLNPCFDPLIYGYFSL
In short: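 Stable human GnRHR HEK293 line. 18 h plating, then calcium dye for 1 h at 37 C. Agonist-mode compound addition from DMSO stocks; fluorescence monitored 3 min.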

[4] = target: KiSS-1 receptor (Homo sapiens) (UniProt Q969F8); assay: Human kisspeptin (KISS1R) small molecule agonists, calcium flux assay in KISS1R-HEK293 cells (AID 1920064; active = well fitted curve in the direction sought with a large enough effect in the repeat runs; an effect the other way counts as inactive or inconclusive)
KiSS-1 receptor (Homo sapiens), sequence (Q969F8 whole entry, looked up): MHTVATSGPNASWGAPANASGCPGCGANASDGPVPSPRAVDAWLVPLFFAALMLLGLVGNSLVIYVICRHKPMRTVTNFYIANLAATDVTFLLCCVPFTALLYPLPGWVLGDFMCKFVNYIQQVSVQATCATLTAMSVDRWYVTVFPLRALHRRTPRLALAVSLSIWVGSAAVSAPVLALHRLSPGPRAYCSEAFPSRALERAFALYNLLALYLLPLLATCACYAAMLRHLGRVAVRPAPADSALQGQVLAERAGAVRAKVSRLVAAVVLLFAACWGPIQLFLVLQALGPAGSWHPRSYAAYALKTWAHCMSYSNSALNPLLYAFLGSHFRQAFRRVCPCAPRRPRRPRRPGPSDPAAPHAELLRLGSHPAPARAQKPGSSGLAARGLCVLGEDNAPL
In short: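 After overnight (18 h) culture at 37 C/5% CO2, human KISS1R-HEK293 cells received calcium dye for 1 h, then test compound; emission at 540 nm (excitation 480 nm) was tracked for 3 min.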

[5] = G protein-coupled receptor (GPCR) small molecule agonists, calcium flux assay: HEK293 wild type cell line counter screen (AID 1920065)
In short: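 Following 18 h incubation at 37 C/5% CO2, plates got calcium dye for 1 h; compounds, ATP or DMSO were then pinned in and fluorescence followed kinetically (480/540 nm).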

[6] = p53 small molecule agonists, cell-based qHTS assay with human liver microsomes (AID 1963577);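 note: p53 response element beta-lactamase reporter cells with liver microsomes plus NADPH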
In short: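 Reporter activation was measured by LiveBLAzer fluorescence intensity in p53RE-bla cells, which had been exposed to compounds for 16 h at 37 C alongside 0.5 mg/mL human liver microsomes and 0.5 mg/mL NADPH (final concentrations).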

[7] = p53 small molecule agonists, cell-based qHTS assay with rat liver microsomes (AID 1963578)
In short: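 Compound in DMSO added to p53RE-bla cells 5 h post-plating; rat microsomes/NADPH 0.5 mg/mL final; 16 h, 37 C; LiveBLAzer 2 h RT.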

[8] = p53 small molecule agonists, cell-based qHTS assay with human liver microsomes: qHTS cell viability counter screen (AID 1963579); note: nearly all actives have a fitted effect of over 45% in size
In short: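 HLM-supplemented (0.5 mg/mL final) and NADPH-supplemented (0.5 mg/mL final) p53RE-bla cultures, 4,000 cells per well, were dosed with compounds in DMSO for 16 h at 37 C; luminescent ATP detection (CellTiter-Glo, 30 min, room temperature) quantified surviving cells.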

[9] = p53 small molecule agonists, cell-based qHTS assay with rat liver microsomes: qHTS cell viability counter screen (AID 1963580); note: nearly all actives have a fitted effect of over 45% in size
In short: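 Cytotoxicity counter screen: intracellular ATP measured by CellTiter-Glo luminescence in the same wells as the beta-lactamase reporter read, on HCT-116 p53RE-bla cells exposed 16 h at 37 C to compounds with rat liver microsomes and NADPH, each 0.5 mg/mL final.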

[10] = p53 small molecule agonists, cell-based qHTS assay: qHTS cell viability counter screen (AID 1963581); note: nearly all actives have a fitted effect of over 45% in size
In short: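 qHTS counter screen: 16 h compound exposure at 37 C of p53RE-bla HCT-116 cells (4,000 per well, seeded 5 h prior), cell viability by ATP luminescence.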

[11] = p53 small molecule agonists, cell-based qHTS assay (AID 1963582; active = well fitted activation curve with a large enough effect in the signal ratio in the repeat runs, not every such curve was filed as active; the % refers to the signal ratio)
In short: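 Measured: fluorescence from cleaved LiveBLAzer substrate. System: p53RE-bla cells, 16 h compound treatment at 37 C, 2 h substrate step at room temperature.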

[12] = target: 5-hydroxytryptamine receptor 2A (Homo sapiens) (UniProt P28223); assay: 5-hydroxytryptamine receptor 2A (HTR2A) small molecule antagonists, cell-based qHTS assay (AID 1963586); note: nearly all actives have a fitted effect of over 45% in size
5-hydroxytryptamine receptor 2A (Homo sapiens), sequence (P28223 whole entry, looked up): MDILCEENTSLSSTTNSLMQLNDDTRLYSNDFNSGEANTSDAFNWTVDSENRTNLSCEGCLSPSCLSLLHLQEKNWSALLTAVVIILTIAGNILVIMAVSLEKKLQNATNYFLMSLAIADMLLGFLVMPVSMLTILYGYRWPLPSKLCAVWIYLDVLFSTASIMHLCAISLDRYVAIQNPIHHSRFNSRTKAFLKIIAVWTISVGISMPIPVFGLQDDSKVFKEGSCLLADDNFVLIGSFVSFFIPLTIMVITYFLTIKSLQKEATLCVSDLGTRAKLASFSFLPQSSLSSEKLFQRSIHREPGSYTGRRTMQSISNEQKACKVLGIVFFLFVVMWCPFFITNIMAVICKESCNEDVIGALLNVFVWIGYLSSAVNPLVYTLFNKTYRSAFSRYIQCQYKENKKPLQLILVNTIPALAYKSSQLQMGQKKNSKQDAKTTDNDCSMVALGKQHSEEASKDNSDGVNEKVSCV
In short: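 CHO cells stably expressing human HTR2A were plated for 18 h at 37 C, then loaded with calcium dye for 1 h. Compounds were preincubated 5 min at room temperature before DOI (4 nM solution) was added. Kinetic fluorescence was read for 3 min.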

[13] = target: 5-hydroxytryptamine receptor 2A (Homo sapiens) (UniProt P28223); assay: 5-hydroxytryptamine receptor 2A (HTR2A) small molecule agonists, cell-based qHTS assay (AID 1963587); note: nearly all actives have a fitted effect of over 30% in size
In short: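 CHO cells stably expressing human HTR2A, plated 18 h, loaded with calcium dye 1 h at 37 C. Agonist mode: compounds added and intracellular calcium fluorescence recorded kinetically for 2 min at 1 sec intervals.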

[14] = target: Muscarinic acetylcholine receptor M1 (Homo sapiens) (UniProt P11229); assay: Cholinergic receptor muscarinic 1 (CHRM1) small molecule antagonists, cell-based qHTS assay (AID 1963588); note: nearly all actives have a fitted effect of over 40% in size; note: potency is the fitted concentration of half-maximal effect
Muscarinic acetylcholine receptor M1 (Homo sapiens), sequence (P11229 whole entry, looked up): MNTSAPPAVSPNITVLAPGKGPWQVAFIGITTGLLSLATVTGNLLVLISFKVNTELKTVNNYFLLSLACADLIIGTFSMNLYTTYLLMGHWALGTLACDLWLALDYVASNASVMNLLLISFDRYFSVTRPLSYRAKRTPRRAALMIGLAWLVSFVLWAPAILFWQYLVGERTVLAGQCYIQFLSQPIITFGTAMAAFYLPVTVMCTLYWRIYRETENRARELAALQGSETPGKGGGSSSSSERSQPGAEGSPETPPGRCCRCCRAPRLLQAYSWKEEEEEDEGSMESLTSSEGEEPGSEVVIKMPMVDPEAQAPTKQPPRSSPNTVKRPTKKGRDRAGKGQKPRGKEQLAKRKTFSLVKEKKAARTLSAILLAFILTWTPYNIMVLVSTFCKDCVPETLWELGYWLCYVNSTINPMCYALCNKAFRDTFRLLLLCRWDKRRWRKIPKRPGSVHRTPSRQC
In short: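 Compounds were tested at 15 concentrations in three independent runs. Dye-loaded CHRM1-CHO cells were exposed 5 min at room temperature before stimulation by acetylcholine added at 50nM. Intracellular calcium was read kinetically on FDSS for 3 min.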

[15] = target: Muscarinic acetylcholine receptor M1 (Homo sapiens) (UniProt P11229); assay: Cholinergic receptor muscarinic 1 (CHRM1) small molecule agonists, cell-based qHTS assay (AID 1963589); note: nearly all actives have a fitted effect of over 35% in size
In short: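 Kinetic fluorescence (1 s intervals) of calcium-sensitive dye in human M1 CHO cells after compound addition; cells pre-incubated 18 h at 37 C/5% CO2 and dye-loaded 1 h.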

[16] = cAMP Responsive Elements (CRE) small molecule agonists, cell-based qHTS assay (AID 1963590)
In short: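 Test agents in DMSO were incubated 3 h at 37 C/5% CO2 with CRE-bla HEK 293T cells seeded 18 h earlier; LiveBLAzer B/G FRET substrate was added and read after 2 h at room temperature.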

[17] = cAMP Responsive Elements (CRE) small molecule antagonists, cell-based qHTS assay (AID 1963591; active = well fitted inhibition curve with a large enough effect in the signal ratio in the repeat runs, not every such curve was filed as active; the % refers to the signal ratio)
In short: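 Reporter line CRE-bla HEK 293T in dialyzed-FBS DMEM; cells preincubated 18 h, treated 3 h with compound plus NKH477 (0.25 uM final); LiveBLAzer FRET, 2 h RT.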

[18] = target: Beta-2 adrenergic receptor (Homo sapiens) (UniProt P07550); assay: Adrenergic beta2 receptor (ADRB2) small molecule antagonists, cell-based qHTS assay (AID 1963592); note: series mostly up to about 92 µM; nearly all actives have a fitted effect of over 50% in size
Beta-2 adrenergic receptor (Homo sapiens), sequence (P07550 whole entry, looked up): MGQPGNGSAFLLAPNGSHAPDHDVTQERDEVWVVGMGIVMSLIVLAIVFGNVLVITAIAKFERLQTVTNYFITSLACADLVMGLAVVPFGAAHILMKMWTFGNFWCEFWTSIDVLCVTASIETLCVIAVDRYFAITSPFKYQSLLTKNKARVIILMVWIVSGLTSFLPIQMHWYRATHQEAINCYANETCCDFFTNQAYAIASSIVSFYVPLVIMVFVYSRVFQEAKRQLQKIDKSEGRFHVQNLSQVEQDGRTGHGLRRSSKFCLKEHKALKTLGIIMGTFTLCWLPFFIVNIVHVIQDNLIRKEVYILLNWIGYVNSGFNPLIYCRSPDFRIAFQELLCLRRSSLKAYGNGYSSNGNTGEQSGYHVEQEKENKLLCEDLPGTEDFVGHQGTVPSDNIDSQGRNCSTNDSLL
In short: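 Assay format: CHO-ADRB2 cells, 18-20hr seeding at 37C/5% CO2, then compound plus 1nM isoproterenol agonist mix for 0.5hr RT. Homogeneous time-resolved fluorescence cAMP detection after 1hr, expressed as 665/615 nm ratio.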

[19] = target: D(2) dopamine receptor (Homo sapiens) (UniProt P14416); assay: Dopamine D2 receptor (DRD2) small molecule agonists, cell-based qHTS assay (AID 1963594); note: nearly all actives have a fitted effect of over 35% in size
D(2) dopamine receptor (Homo sapiens), sequence (P14416 whole entry, looked up): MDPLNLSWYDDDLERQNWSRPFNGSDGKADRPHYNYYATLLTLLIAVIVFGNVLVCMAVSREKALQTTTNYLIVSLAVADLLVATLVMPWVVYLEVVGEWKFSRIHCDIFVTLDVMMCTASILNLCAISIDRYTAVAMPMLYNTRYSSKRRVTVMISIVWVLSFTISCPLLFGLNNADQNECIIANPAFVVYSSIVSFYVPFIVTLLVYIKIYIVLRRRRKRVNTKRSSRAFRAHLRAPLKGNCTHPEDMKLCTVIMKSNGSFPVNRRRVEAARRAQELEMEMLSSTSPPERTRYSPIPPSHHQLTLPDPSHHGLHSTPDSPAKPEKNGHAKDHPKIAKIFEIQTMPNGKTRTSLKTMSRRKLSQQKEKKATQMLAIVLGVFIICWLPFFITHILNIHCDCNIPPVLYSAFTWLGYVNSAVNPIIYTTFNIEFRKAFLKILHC
In short: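 HEK293 cells stably expressing human DRD2, pre-treated with PDE inhibitor Ro20-1724 (0.1 mM final) and compound 10 min at room temperature, then stimulated with NKH477 (200nM […]) for 30 min. cAMP read by HTRF (665/620 nm).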

[20] = target: D(2) dopamine receptor (Homo sapiens) (UniProt P14416); assay: Dopamine D2 receptor (DRD2) small molecule antagonists, cell-based qHTS assay (AID 1963595; active = well fitted inhibition curve with a large enough effect in the signal ratio in the repeat runs, with a control signal flat; the % refers to the signal ratio)
In short: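 Stable D2 receptor HEK293 line, 24 h after seeding. Compound preincubated 10 min, then quinpirole (12 nM) with forskolin analogue NKH477 (200 nM), 30 min, room temperature. Detection by time-resolved FRET of cAMP.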

Measured: Potency

Cc1ccc(-c2nc3ccc(C)cn3c2CC(=O)N(C)C)cc1
inactive: [1] | [2] | [3] | [4] | [5] | [6] | [7] | [8] | [9] | [10] | [11] | [12] | [13] | [14] | [15] | [16] | [17] | [18] | [19] | [20]

Cc1ccc(O)c(C)c1
inactive: [1] | [2] | [3] | [4] | [5] | [6] | [7] | [8] | [9] | [10] | [11] | [12] | [13] | [14] | [15] | [16] | [17] | [18] | [19] | [20]

COc1ccc(C=O)cc1
inactive: [1] | [2] | [3] | [4] | [5] | [6] | [7] | [8] | [9] | [10] | [11] | [12] | [13] | [14] | [15] | [16] | [17] | [18] | [19] | [20]

O=Cc1ccc(Cl)cc1Cl
inactive: [1] | [2] | [3] | [4] | [5] | [6] | [7] | [8] | [9] | [10] | [11] | [12] | [13] | [14] | [15] | [16] | [17] | [18] | [19] | [20]

Oc1ccc(Cl)cc1Cl
inactive: [1] | [2] | [3] | [4] | [5] | [6] | [7] | [8] | [9] | [10] | [11] | [12] | [13] | [14] | [15] | [16] | [17] | [18] | [20]

ClC1(Cl)C2(Cl)C3(Cl)C4(Cl)C(Cl)(Cl)C5(Cl)C3(Cl)C1(Cl)C5(Cl)C24Cl (configuration not stated)
inactive: [1] | [2] | [3] | [4] | [5] | [6] | [7] | [8] | [9] | [10] | [11] | [12] | [13] | [14] | [15] | [16] | [17] | [18] | [19]

C[C@@H]1CN(C2CCC(C#N)(c3ccc(F)cc3)CC2)CC[C@]1(C(=O)O)c1ccccc1 (some centres not stated)
inactive: [1] | [2] | [3] | [4] | [5] | [6] | [7] | [8] | [9] | [10] | [11] | [12] | [13] | [14] | [15] | [16] | [17] | [18] | [19]

CCOC(=O)C1OC1(C)c1ccccc1 (configuration not stated)
inactive: [1] | [2] | [3] | [4] | [5] | [6] | [7] | [8] | [9] | [10] | [11] | [12] | [13] | [14] | [15] | [16] | [17] | [18] | [19] | [20]

O=[N+]([O-])c1cc(Cl)c(Cl)c(Cl)c1
inactive: [1] | [2] | [3] | [4] | [5] | [6] | [7] | [8] | [9] | [10] | [11] | [12] | [13] | [14] | [15] | [16] | [17] | [18] | [19] | [20]

CN(CCCC(=O)c1cccnc1)N=O
inactive: [1] | [2] | [3] | [4] | [5] | [6] | [7] | [8] | [9] | [10] | [11] | [12] | [13] | [14] | [15] | [16] | [17] | [18] | [19] | [20]

CC(C)N(C(=O)SCC(Cl)=C(Cl)Cl)C(C)C
inactive: [1] | [2] | [3] | [4] | [5] | [6] | [7] | [8] | [9] | [10] | [11] | [12] | [13] | [15] | [16] | [17] | [18] | [19] | [20]
active: [14] 23.4 µM

N#Cc1ccccc1N
inactive: [1] | [2] | [3] | [4] | [5] | [6] | [7] | [8] | [9] | [10] | [11] | [12] | [13] | [14] | [15] | [16] | [17] | [18] | [20]

ClC1=C(Cl)[C@]2(Cl)[C@@H]3[C@@H](Cl)[C@@H](Cl)C[C@@H]3[C@@]1(Cl)C2(Cl)Cl
inactive: [1] | [2] | [3] | [4] | [5] | [6] | [7] | [8] | [9] | [10] | [11] | [12] | [13] | [14] | [15] | [16] | [17] | [18] | [20]

CNC(=O)O/N=C/C(C)(C)S(C)=O (configuration not stated)
inactive: [1] | [2] | [3] | [4] | [5] | [6] | [7] | [8] | [9] | [10] | [11] | [12] | [13] | [14] | [15] | [16] | [17] | [19] | [20]

CCCCC#N
inactive: [1] | [2] | [3] | [4] | [5] | [6] | [7] | [8] | [9] | [10] | [11] | [12] | [13] | [14] | [15] | [16] | [17] | [18] | [19] | [20]

O=C(O)C(Cl)Br (configuration not stated)
inactive: [1] | [2] | [3] | [4] | [5] | [6] | [7] | [8] | [9] | [10] | [11] | [12] | [13] | [14] | [15] | [16] | [17] | [19] | [20]

CC(C)C1(C)N=C(c2nc3ccccc3cc2C(=O)O)NC1=O (configuration not stated)
inactive: [1] | [2] | [3] | [4] | [5] | [6] | [7] | [8] | [9] | [10] | [11] | [12] | [13] | [14] | [15] | [16] | [17] | [19] | [20]

Source: PubChem BioAssay (Tox21)
